Paper PMC5700166
Residue numbers refer to the chain shown, from its start.

How the values were obtained:
Assay in all cases: protein-binding microarray (PBM); PBM: ~300 nM protein, 6 mM HEPES pH 7.8, 80 mM KCl, 0.5 mM EDTA, 0.5 mM EGTA, 6% glycerol, 35 ng/ul poly-dIdC, 1% milk, 1 h, room temperature; Ap Aiptasia and Nv Nematostella (sea anemones) / Co Capsaspora / Aq Amphimedon (sponge) / Dm Drosophila / Hu human; RHD is the Rel homology domain; high values mean tight binding
Conditions in all cases: dsDNA, one strand shown
GST-Ap-NF-kB RHD = molecular target: T1, GST-Ap-NF-kB RHD (Exaiptasia pallida (Aiptasia), UniProt A0A913YAJ5 2-422)
T1 sequence: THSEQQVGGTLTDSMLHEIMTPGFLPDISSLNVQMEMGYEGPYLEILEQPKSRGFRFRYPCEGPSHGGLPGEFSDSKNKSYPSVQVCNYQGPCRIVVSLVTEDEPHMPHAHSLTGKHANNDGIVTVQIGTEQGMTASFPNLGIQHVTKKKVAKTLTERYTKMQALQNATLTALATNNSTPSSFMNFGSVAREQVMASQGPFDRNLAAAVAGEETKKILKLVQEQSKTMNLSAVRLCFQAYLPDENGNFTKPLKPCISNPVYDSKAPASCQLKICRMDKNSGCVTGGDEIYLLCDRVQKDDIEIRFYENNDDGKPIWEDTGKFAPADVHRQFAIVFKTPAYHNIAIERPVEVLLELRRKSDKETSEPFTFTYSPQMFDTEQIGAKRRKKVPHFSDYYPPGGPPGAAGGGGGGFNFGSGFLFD

[1] = molecular target: T2, GST-Nv-NF-kB (Cys allele) (Nematostella vectensis, UniProt E5G601 2-411)
T2 sequence: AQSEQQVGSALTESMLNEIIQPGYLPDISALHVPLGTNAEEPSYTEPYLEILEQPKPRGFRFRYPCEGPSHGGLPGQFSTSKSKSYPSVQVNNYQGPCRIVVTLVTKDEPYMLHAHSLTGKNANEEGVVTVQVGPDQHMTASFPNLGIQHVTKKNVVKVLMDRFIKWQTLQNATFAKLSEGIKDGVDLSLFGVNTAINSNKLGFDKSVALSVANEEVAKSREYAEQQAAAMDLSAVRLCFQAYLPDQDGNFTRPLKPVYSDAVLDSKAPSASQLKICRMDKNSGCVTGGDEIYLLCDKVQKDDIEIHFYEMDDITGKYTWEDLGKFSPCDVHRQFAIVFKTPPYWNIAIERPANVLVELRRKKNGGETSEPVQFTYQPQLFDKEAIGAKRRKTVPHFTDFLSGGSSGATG

[2] = molecular target: T3, GST-Nv-NF-kB (Ser allele) (Nematostella vectensis, UniProt A7UNT2 2-411)
T3 sequence: T2 sequence with Q21R, C66S, S207N, E215Q, V217A, E225K, A268E, D399E

GST-Co-NF-kB = molecular target: T4, GST-Co-NF-kB (Capsaspora owczarzaki, UniProt F1ARL5 200-546)
T4 sequence: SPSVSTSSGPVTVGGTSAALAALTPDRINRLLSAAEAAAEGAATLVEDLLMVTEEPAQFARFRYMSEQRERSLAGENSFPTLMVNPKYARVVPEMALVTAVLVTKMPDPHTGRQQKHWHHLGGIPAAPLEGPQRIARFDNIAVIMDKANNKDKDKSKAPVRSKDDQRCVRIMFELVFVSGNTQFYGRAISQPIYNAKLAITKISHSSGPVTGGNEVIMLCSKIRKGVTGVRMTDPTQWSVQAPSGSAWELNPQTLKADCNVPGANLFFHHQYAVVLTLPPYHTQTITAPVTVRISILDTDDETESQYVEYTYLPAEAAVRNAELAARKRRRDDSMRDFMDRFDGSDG

GST-Dm-Relish = molecular target: T5, GST-Dm-Relish (Drosophila melanogaster, UniProt Q94527 99-473)
T5 sequence: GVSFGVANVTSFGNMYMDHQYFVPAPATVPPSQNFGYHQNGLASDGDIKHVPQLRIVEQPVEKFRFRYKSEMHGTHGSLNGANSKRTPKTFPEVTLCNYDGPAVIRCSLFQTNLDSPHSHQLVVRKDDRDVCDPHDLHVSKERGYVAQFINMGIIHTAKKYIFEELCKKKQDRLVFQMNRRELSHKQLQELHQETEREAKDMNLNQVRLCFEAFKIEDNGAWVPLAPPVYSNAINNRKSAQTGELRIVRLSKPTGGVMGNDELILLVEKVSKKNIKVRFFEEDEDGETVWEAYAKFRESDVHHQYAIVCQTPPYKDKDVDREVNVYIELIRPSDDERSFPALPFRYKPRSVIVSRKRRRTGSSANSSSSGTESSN

GST-Aq-NF-kB = molecular target: T6, GST-Aq-NF-kB (Amphimedon queenslandica, UniProt A9Y5G7 2-389)
T6 sequence: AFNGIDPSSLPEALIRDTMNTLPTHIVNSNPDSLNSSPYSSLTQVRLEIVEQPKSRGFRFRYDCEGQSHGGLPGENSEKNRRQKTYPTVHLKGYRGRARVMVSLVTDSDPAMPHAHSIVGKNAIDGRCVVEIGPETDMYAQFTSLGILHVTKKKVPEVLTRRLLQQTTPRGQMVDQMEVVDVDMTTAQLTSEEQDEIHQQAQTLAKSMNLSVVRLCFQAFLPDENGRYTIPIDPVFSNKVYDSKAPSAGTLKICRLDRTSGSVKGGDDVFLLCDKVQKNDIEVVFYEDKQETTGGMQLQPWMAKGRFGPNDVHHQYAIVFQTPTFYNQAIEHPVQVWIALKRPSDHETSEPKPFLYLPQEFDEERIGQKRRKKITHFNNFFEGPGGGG

GST-Hu-p50 = GST-Hu-p50 (Homo sapiens, UniProt P19838 7-356)
Chain of GST-Hu-p50 (P19838 7-356): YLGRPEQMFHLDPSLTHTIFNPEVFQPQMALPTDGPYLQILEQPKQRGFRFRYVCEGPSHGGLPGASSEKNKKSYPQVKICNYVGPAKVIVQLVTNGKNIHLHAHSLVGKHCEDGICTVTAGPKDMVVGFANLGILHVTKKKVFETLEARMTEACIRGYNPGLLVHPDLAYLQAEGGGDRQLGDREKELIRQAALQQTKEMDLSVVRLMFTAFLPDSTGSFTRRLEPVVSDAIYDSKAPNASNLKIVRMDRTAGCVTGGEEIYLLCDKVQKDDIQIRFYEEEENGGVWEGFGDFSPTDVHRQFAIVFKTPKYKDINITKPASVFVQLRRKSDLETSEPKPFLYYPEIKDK

Sequence: CCGATTAACATCAAGATACCCCCTGATGTTAATCGGGTCTTGATTCGCTTGACGCTGCTG
- binding signal (GST-Ap-NF-kB RHD): 7.1 z-score
- binding signal [1]: 4.31 z-score
- binding signal [2]: 5.25 z-score
- binding signal (GST-Co-NF-kB): 4.96 z-score
- binding signal (GST-Dm-Relish): 4.14 z-score
- binding signal (GST-Aq-NF-kB): 4.36 z-score
- binding signal (GST-Hu-p50): 4.66 z-score

Sequence: CCGATTAACATCAAAACTCCCCCTGATGTTAATCGGGTCTTGATTCGCTTGACGCTGCTG
- binding signal (GST-Ap-NF-kB RHD): 9.31 z-score
- binding signal [1]: 8.47 z-score
- binding signal [2]: 9.96 z-score
- binding signal (GST-Co-NF-kB): 9.22 z-score
- binding signal (GST-Dm-Relish): 8.02 z-score
- binding signal (GST-Aq-NF-kB): 7.6 z-score
- binding signal (GST-Hu-p50): 8.06 z-score

Sequence: CCGATTAACATCAAAACTTTCCCTGATGTTAATCGGGTCTTGATTCGCTTGACGCTGCTG
- binding signal (GST-Ap-NF-kB RHD): 4.81 z-score
- binding signal [1]: 8.68 z-score
- binding signal [2]: 8.65 z-score
- binding signal (GST-Co-NF-kB): 6.16 z-score
- binding signal (GST-Dm-Relish): 4.08 z-score
- binding signal (GST-Aq-NF-kB): 7.54 z-score
- binding signal (GST-Hu-p50): 5.54 z-score

Sequence: CCGATTAACATCAAAACTCCCCTTGATGTTAATCGGGTCTTGATTCGCTTGACGCTGCTG
- binding signal (GST-Ap-NF-kB RHD): 8.31 z-score
- binding signal [1]: 7.73 z-score
- binding signal [2]: 8.37 z-score
- binding signal (GST-Co-NF-kB): 4.59 z-score
- binding signal (GST-Dm-Relish): 7.49 z-score
- binding signal (GST-Aq-NF-kB): 7.22 z-score
- binding signal (GST-Hu-p50): 6.44 z-score

Sequence: CCGATTAACATCAGAAAATCCCCTGATGTTAATCGGGTCTTGATTCGCTTGACGCTGCTG
- binding signal (GST-Ap-NF-kB RHD): 10.4 z-score
- binding signal [1]: 12 z-score
- binding signal [2]: 13.8 z-score
- binding signal (GST-Co-NF-kB): 4.89 z-score
- binding signal (GST-Dm-Relish): 9.8 z-score
- binding signal (GST-Aq-NF-kB): 8.95 z-score
- binding signal (GST-Hu-p50): 8.46 z-score

Sequence: CCGATTAACATCAATTTTCCCCATGATGTTAATCGGGTCTTGATTCGCTTGACGCTGCTG
- binding signal (GST-Ap-NF-kB RHD): 6.24 z-score
- binding signal [1]: 7.68 z-score
- binding signal [2]: 9.27 z-score
- binding signal (GST-Co-NF-kB): 9.2 z-score
- binding signal (GST-Dm-Relish): 2.3 z-score
- binding signal (GST-Aq-NF-kB): 5.53 z-score
- binding signal (GST-Hu-p50): 6.08 z-score
